PubChem BioAssay AID485364 (National Center for Advancing Translational Sciences (NCATS), 2010)
The whole screen tested about 360,000 compounds, of which about 11,000 (3.1%) were called active. Not shown: some 4% with an inconclusive outcome. Calls follow the shape of the dose curve; as a rule, active = well fitted inhibition curve with a large enough effect; inconclusive = small, poorly fitted or top-dose-only effect; inactive = no such curve, though single readings can be large or run the other way. Only a selection was taken, and actives are over-represented in it overall.

What follows are molecules tested against Schistosoma mansoni thioredoxin glutathione reductase (TGR) (UniProt Q962Y6) (assay: qHTS Assay for the Inhibitors of Schistosoma Mansoni Peroxiredoxins). Details: purified TGR, DTNB reduction, TNB absorbance 405 nm; series mostly up to 114 µM; activity change, negative = inhibition: at the top concentration.
Procedure, shortened: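 Kinetic colorimetric format: TGR-catalysed, NADPH-driven DTNB reduction monitored via TNB absorbance. Enzyme dispensed at 20 nM; compound exposure 15 min at room temperature before reaction start.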
% is scaled to controls: 0 for no effect and ±100 for the full control effect; potency is read from the fitted curve at half-maximal effect.
Also: nearly all actives have a fitted effect of over 60% in size.

SMILES | activity change, negative = inhibition | Potency
COc1ccccc1-c1noc(CSc2nnc(-c3ccccc3)n2-c2ccc(C)c(C)c2)n1 | 4.75% (inactive) | 
Cc1ccc(S(=O)(=O)n2nc(-c3ccc(Cl)cc3)nc2NCc2ccccc2)cc1 | 7.22% (inactive) | 
CCOc1ccc(-c2cc3c(=O)n(CC(=O)NCc4ccc(OC)cc4)ccn3n2)cc1 | 7.47% (inactive) | 
CCCCn1c(N)c(N(CC)C(=O)c2ccccc2C(F)(F)F)c(=O)[nH]c1=O | -0.806% (inactive) | 
Cc1ccc(Nc2nnc(-c3ccc(C)c(S(=O)(=O)N4CCCCC4)c3)c3ccccc23)cc1 | -0.898% (inactive) | 
CC1=C(C(=O)N2CCN(c3cccc(C(F)(F)F)c3)CC2)C2(CCCCC2)OC1=O | -12.2% (inactive) | 
O=C(NCC(=O)N1CCN(c2ccccc2F)CC1)c1cccs1 | -1.91% (inactive) | 
O=C(NC(=S)Nc1ccccc1C(=O)O)c1ccc(-c2ccc(Br)cc2)o1 |  | 3.55 µM (active)
O=S(=O)(c1ccc(SCc2ccccc2)nc1)N1CCCCCC1 | -23.4% (inactive) | 
CCOC(=O)c1c(-c2ccccc2)oc2ccc(OCC(=O)NN)cc12 | -0.0748% (inactive) | 
CCOC(=O)c1ccc(-c2ccc(/C=C(\C#N)C(=O)Nc3ccc(C)cc3)o2)cc1 | 7.23% (inactive) | 
Cc1cc(C)cc(NC(=O)CSc2nc(=O)n(CCN3CCOCC3)c3c2CCC3)c1 | 8.04% (inactive) | 
CC(C)(C)C(=O)CSc1ccc(S(=O)(=O)N2CCCC2)cn1 | 6.79% (inactive) | 
NC(=O)C1CCN(C(=O)/C(=C/c2ccco2)NC(=O)c2ccccc2)CC1 | -24.6% (inactive) | 
C[C@H]1CCC(=O)N([C@H](CSc2ccccc2)Cc2ccccc2)CC1 | -20% (inactive) | 
COC(=O)c1ccc(COC(=O)c2cnccn2)cc1 | 2.29% (inactive) | 
CN1C(=O)/C(=C\c2cc(Br)cs2)c2ccccc21 | -1.32% (inactive) | 
O=c1[nH]c2cc(Br)ccc2n2cccc12 | -2.58% (inactive) | 
Cc1ccc(N(Cc2cc(=O)[nH]c3ccccc23)C(=O)CCl)cc1 |  | 3.16 µM (active)
O=C(NNC(=S)Nc1ccc(Br)cc1Cl)c1ccco1 | -15.5% (inactive) | 
Cc1ccc2nc(COc3cccc(NC(=O)c4ccccc4Cl)c3)cc(=O)n2c1 | 3.97% (inactive) | 
Cc1ccc(S(=O)(=O)N(Cc2nc(-c3ccc(Cl)cc3)no2)C2CCCCC2)cc1 | 10.4% (inactive) | 
CCOc1c(CNCc2ccc(C(=O)O)cc2)cccc1OC | -2.21% (inactive) | 
CN(c1ccccc1)S(=O)(=O)c1ccc(Cl)c(C(=O)OCC(=O)NCc2ccco2)c1 |  | 22.4 µM (active)
CN(C)CC1CCCCC1=O (stereo not drawn) |  | 11.2 µM (active)
CCCCN1C(=O)c2[nH]nc(-c3ccccc3O)c2C1c1cccc(OCc2ccccc2)c1 (stereo not drawn) | 10.1% (inactive) | 
Cc1ccccc1-n1c(=O)c2ccccc2n(Cc2ccc(F)cc2)c1=O | 7.8% (inactive) | 
O=C(O)CSc1ccc(S(=O)(=O)N2CCCC2)cn1 |  | 50.1 µM (active)
